# Measured values reported in publication PMC11062922 (Nature Chemical Biology, 2023).
# Where two headings read alike, the source gives them in different places.
# Columns and labels:
# [1] = tested on: CDC42BPG; design: species or system human, MV4-11 + K-562 + COLO205 + SK-N-BE2 + OVCAR-8; settings: read-out: apparent Kd, n = 1
# [2] = tested on: GAK; design: species or system human, MV4-11 + K-562 + COLO205 + SK-N-BE2 + OVCAR-8; settings: read-out: apparent Kd, compound concentrations: 100 nM and 1000 nM (sheet 'Samples'), n = 1
# [3] = tested on: MAPK10; design: species or system human, MV4-11 + K-562 + COLO205 + SK-N-BE2 + OVCAR-8; settings: read-out: apparent Kd, compound concentrations: 100 nM and 1000 nM (sheet 'Samples'), n = 1
# [4] = tested on: MAPK14; design: species or system human, MV4-11 + K-562 + COLO205 + SK-N-BE2 + OVCAR-8; settings: read-out: apparent Kd, n = 1
# [5] = tested on: MAPK9; design: species or system human, MV4-11 + K-562 + COLO205 + SK-N-BE2 + OVCAR-8; settings: read-out: apparent Kd, compound concentrations: 100 nM and 1000 nM (sheet 'Samples'), n = 1
# [6] = tested on: MAPKAPK2; design: species or system human, MV4-11 + K-562 + COLO205 + SK-N-BE2 + OVCAR-8; settings: read-out: apparent Kd, n = 1
# [7] = tested on: NQO1; design: species or system human, MV4-11 + K-562 + COLO205 + SK-N-BE2 + OVCAR-8; settings: read-out: apparent Kd; compound concentrations: 100 nM and 1000 nM (sheet 'Samples'), CATDS: 8.60735929712554E-2; n = 1
# [8] = tested on: TNIK; design: species or system human, MV4-11 + K-562 + COLO205 + SK-N-BE2 + OVCAR-8; settings: read-out: apparent Kd; compound concentrations: 100 nM and 1000 nM (sheet 'Samples'), CATDS: 0.13491621958450101; n = 1
# [9] = tested on: HSPE1; design: species or system human, MV4-11 + K-562 + COLO205 + SK-N-BE2 + OVCAR-8; settings: read-out: apparent Kd; compound concentrations:100 nM and 1000 nM (sheet 'Samples'); n = 1
# [10] = tested on: CAMK2B; design: species or system human, MV4-11 + K-562 + COLO205 + SK-N-BE2 + OVCAR-8; settings: read-out: apparent Kd; compound concentrations:100 nM and 1000 nM (sheet 'Samples'); n = 1
# [11] = tested on: CAMKK2; design: species or system human, MV4-11 + K-562 + COLO205 + SK-N-BE2 + OVCAR-8; settings: read-out: apparent Kd; compound concentrations: 100 nM and 1000 nM (sheet 'Samples'), CATDS: 3.10077731514018E-2; n = 1
# [12] = tested on: CLK1; design: species or system human, MV4-11 + K-562 + COLO205 + SK-N-BE2 + OVCAR-8; settings: read-out: apparent Kd; compound concentrations: 100 nM and 1000 nM (sheet 'Samples'), CATDS: 5.1220055062038403E-2; n = 1
# [13] = tested on: CLK4; design: species or system human, MV4-11 + K-562 + COLO205 + SK-N-BE2 + OVCAR-8; settings: read-out: apparent Kd; compound concentrations: 100 nM and 1000 nM (sheet 'Samples'), CATDS: 6.3001679315381406E-2; n = 1
# [14] = tested on: CSNK1D; design: species or system human, MV4-11 + K-562 + COLO205 + SK-N-BE2 + OVCAR-8; settings: read-out: apparent Kd; compound concentrations: 100 nM and 1000 nM (sheet 'Samples'), CATDS: 3.1213203175664998E-2; n = 1
# [15] = tested on: EIF2AK1; design: species or system human, MV4-11 + K-562 + COLO205 + SK-N-BE2 + OVCAR-8; settings: read-out: apparent Kd; compound concentrations: 100 nM and 1000 nM (sheet 'Samples'), CATDS: 3.5611911741364403E-2; n = 1
# [16] = tested on: FER; design: species or system human, MV4-11 + K-562 + COLO205 + SK-N-BE2 + OVCAR-8; settings: read-out: apparent Kd; compound concentrations: 100 nM and 1000 nM (sheet 'Samples'), CATDS: 4.34234720684002E-2; n = 1
# [17] = tested on: IGF1R; design: species or system human, MV4-11 + K-562 + COLO205 + SK-N-BE2 + OVCAR-8; settings: read-out: apparent Kd; compound concentrations: 100 nM and 1000 nM (sheet 'Samples'), CATDS: 3.6183356665864301E-2; n = 1
# [18] = tested on: INSR; design: species or system human, MV4-11 + K-562 + COLO205 + SK-N-BE2 + OVCAR-8; settings: read-out: apparent Kd; compound concentrations: 100 nM and 1000 nM (sheet 'Samples'), CATDS: 4.1283599015515197E-2; n = 1
# [19] = tested on: MAPK8; design: species or system human, MV4-11 + K-562 + COLO205 + SK-N-BE2 + OVCAR-8; settings: read-out: apparent Kd; compound concentrations: 100 nM and 1000 nM (sheet 'Samples'), CATDS: 0.11476451358793401; n = 1
# [20] = tested on: NUAK1; design: species or system human, MV4-11 + K-562 + COLO205 + SK-N-BE2 + OVCAR-8; settings: read-out: apparent Kd; compound concentrations: 100 nM and 1000 nM (sheet 'Samples'), CATDS: 3.4302390396245802E-2; n = 1
# [21] = tested on: PRKD2; design: species or system human, MV4-11 + K-562 + COLO205 + SK-N-BE2 + OVCAR-8; settings: read-out: apparent Kd; compound concentrations: 100 nM and 1000 nM (sheet 'Samples'), CATDS: 3.5974174305942498E-2; n = 1
# [22] = tested on: PRKD3; design: species or system human, MV4-11 + K-562 + COLO205 + SK-N-BE2 + OVCAR-8; settings: read-out: apparent Kd; compound concentrations: 100 nM and 1000 nM (sheet 'Samples'), CATDS: 3.1846341330559601E-2; n = 1
# [23] = tested on: PTK2B; design: species or system human, MV4-11 + K-562 + COLO205 + SK-N-BE2 + OVCAR-8; settings: read-out: apparent Kd; compound concentrations: 100 nM and 1000 nM (sheet 'Samples'), CATDS: 8.6310597132222E-2; n = 1
# [24] = tested on: PTK2; design: species or system human, MV4-11 + K-562 + COLO205 + SK-N-BE2 + OVCAR-8; settings: read-out: apparent Kd; compound concentrations: 100 nM and 1000 nM (sheet 'Samples'), CATDS: 5.1603916843062203E-2; n = 1
# [25] = molecular target: Q6ZSR9 (human, UniProt Q6ZSR9); design: species or system MV4-11 + K-562 + COLO205 + SK-N-BE2 + OVCAR-8; settings: read-out: apparent Kd; compound concentrations: 100 nM and 1000 nM (sheet 'Samples'), CATDS: 3.1507778196600798E-2; n = 1
# Q6ZSR9, sequence (Q6ZSR9 whole entry, looked up): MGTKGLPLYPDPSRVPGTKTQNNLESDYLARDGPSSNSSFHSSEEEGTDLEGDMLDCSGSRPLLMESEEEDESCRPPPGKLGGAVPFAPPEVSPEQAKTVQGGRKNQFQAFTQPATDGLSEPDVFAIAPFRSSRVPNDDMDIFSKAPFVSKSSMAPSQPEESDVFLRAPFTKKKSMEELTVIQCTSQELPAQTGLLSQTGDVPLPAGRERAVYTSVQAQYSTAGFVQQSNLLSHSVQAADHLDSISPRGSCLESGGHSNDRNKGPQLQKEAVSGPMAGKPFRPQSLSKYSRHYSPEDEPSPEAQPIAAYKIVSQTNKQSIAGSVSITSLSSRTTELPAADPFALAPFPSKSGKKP
# [26] = tested on: RPS6KA1; design: species or system human, MV4-11 + K-562 + COLO205 + SK-N-BE2 + OVCAR-8; settings: read-out: apparent Kd; compound concentrations: 100 nM and 1000 nM (sheet 'Samples'), CATDS: 3.19128363140119E-2; n = 1
# [27] = tested on: TNK1; design: species or system human, MV4-11 + K-562 + COLO205 + SK-N-BE2 + OVCAR-8; settings: read-out: apparent Kd; compound concentrations: 100 nM and 1000 nM (sheet 'Samples'), CATDS: 0.144330390511521; n = 1
# [28] = tested on: TTK; design: species or system human, MV4-11 + K-562 + COLO205 + SK-N-BE2 + OVCAR-8; settings: read-out: apparent Kd; compound concentrations: 100 nM and 1000 nM (sheet 'Samples'), CATDS: 8.7899385258393206E-2; n = 1
# [29] = compound concentrations:100 nM and 1000 nM (sheet 'Samples')
structure (smiles),measurement,setting,value
N#Cc1ccc2c(-c3ccnc(NC4CC4)n3)c(-c3ccc(F)cc3)nn2c1 [GW561436X],potency estimated from few doses,"[1]; compound concentrations: 100 nM and 1000 nM (sheet 'Samples'), CATDS: 0.104980182660456",1180 nM
same,potency estimated from few doses,[2]; CATDS: 0.13668141663723599,650 nM
same,potency estimated from few doses,[3]; CATDS: 0.12548752602980501,775 nM
same,potency estimated from few doses,"[4]; compound concentrations: 100 nM and 1000 nM (sheet 'Samples'), CATDS: 0.192952593667473",356 nM
same,potency estimated from few doses,[5]; CATDS: 0.107953199944472,1100 nM
same,potency estimated from few doses,"[6]; compound concentrations: 100 nM and 1000 nM (sheet 'Samples'), CATDS: 0.17502946768032501",417 nM
same,potency estimated from few doses,[7],2220 nM
same,potency estimated from few doses,[8],667 nM
O=C(Nc1n[nH]c2nc(-c3ccccc3)ccc12)C1CC1 [SB-708999],potency estimated from few doses,[1]; [29],1760 nM
same,potency estimated from few doses,[9],296 nM
FC(F)(F)c1ccccc1-c1cc(-c2c[nH]nc2-c2ccccn2)ccn1 [GW679396X],potency estimated from few doses,[10],628 nM
same,potency estimated from few doses,[4]; [29],845 nM
same,potency estimated from few doses,[6]; [29],941 nM
COc1cc(N2CCN(C(C)C)CC2)ccc1Nc1nc(Nc2ccc(F)cc2C(N)=O)c2cc[nH]c2n1 [GSK1220512A],potency estimated from few doses,[11],2210 nM
same,potency estimated from few doses,[12],361 nM
same,potency estimated from few doses,[13],213 nM
same,potency estimated from few doses,[14],2140 nM
same,potency estimated from few doses,[15],1180 nM
same,potency estimated from few doses,[16],587 nM
same,potency estimated from few doses,[2]; CATDS: 0.16140378921040499,38 nM
same,potency estimated from few doses,[17],1110 nM
same,potency estimated from few doses,[18],691 nM
same,potency estimated from few doses,[3]; CATDS: 0.121038756107581,59.2 nM
same,potency estimated from few doses,[19],64.7 nM
same,potency estimated from few doses,[5]; CATDS: 6.9052364835720206E-2,172 nM
same,potency estimated from few doses,[20],1380 nM
same,potency estimated from few doses,[21],1130 nM
same,potency estimated from few doses,[22],1930 nM
same,potency estimated from few doses,[23],108 nM
same,potency estimated from few doses,[24],354 nM
same,potency estimated from few doses,[25],2040 nM
same,potency estimated from few doses,[26],1910 nM
same,potency estimated from few doses,[27],44.9 nM
same,potency estimated from few doses,[28],104 nM
